Source: PubChem BioAssay (several laboratories)
Only some compounds are listed: those with a hit (about 4.6% of all), similar ones and a draw of the others.
HSF1 inhib – HSF1 inhibition | activity change, negative = inhibition, % at 7.5 µM (by protocol) | 300,000 compounds, 0.77% hits | NIH3T3-HGL HSE-luciferase, MG132-induced, luminescence 8 h; active compounds read low;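 active = more than half of replicate wells show activity change below -50%, luminescence cut by over half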;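 also: luciferase reports HSF-1 transcriptional activity via heat shock element; 0% = median of DMSO wells and -100% = zero luminescence signal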
FXN GAA850 act – increases GAA850 frataxin promoter reporter activity; HEK293 lucGAA850 FXN promoter luciferase reporter, 24 h; percent of 10 µM SAHA response; activation, % at 6 µM; 360,000 compounds, 0.56% hits; AID 540364;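 active = activation above the average of all compounds screened plus 3 SD, cutoff fixed separately per campaign, cut at about 7.5% in these data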;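 also: 0% = DMSO wells and 100% = 10 µM SAHA wells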
HSF1 activator – increases HSF-1 driven luciferase reporter signal; NIH3T3-HGL HSF-1 luciferase reporter, MG132, 8 h; 100% = twice DMSO control signal; activation, % at 9 µM; 300,000 compounds, 1.7% hits;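 active = mean replicate activation of at least 50% with a set share of replicates each reaching 50%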;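 also: 0% = median of the neutral control wells and 100% = twice that signal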
AHR activator – activates the human aryl hydrocarbon receptor. P35869. 320,000 compounds, 2.5% hits. AID 2796. activation, % at 5 µM. AHR-responsive luciferase reporter cells, luminescence; in the data active = activation above about 47%;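 also: 0% = vehicle wells and 100% = reference agonist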
Target sequence (P35869 whole entry, looked up): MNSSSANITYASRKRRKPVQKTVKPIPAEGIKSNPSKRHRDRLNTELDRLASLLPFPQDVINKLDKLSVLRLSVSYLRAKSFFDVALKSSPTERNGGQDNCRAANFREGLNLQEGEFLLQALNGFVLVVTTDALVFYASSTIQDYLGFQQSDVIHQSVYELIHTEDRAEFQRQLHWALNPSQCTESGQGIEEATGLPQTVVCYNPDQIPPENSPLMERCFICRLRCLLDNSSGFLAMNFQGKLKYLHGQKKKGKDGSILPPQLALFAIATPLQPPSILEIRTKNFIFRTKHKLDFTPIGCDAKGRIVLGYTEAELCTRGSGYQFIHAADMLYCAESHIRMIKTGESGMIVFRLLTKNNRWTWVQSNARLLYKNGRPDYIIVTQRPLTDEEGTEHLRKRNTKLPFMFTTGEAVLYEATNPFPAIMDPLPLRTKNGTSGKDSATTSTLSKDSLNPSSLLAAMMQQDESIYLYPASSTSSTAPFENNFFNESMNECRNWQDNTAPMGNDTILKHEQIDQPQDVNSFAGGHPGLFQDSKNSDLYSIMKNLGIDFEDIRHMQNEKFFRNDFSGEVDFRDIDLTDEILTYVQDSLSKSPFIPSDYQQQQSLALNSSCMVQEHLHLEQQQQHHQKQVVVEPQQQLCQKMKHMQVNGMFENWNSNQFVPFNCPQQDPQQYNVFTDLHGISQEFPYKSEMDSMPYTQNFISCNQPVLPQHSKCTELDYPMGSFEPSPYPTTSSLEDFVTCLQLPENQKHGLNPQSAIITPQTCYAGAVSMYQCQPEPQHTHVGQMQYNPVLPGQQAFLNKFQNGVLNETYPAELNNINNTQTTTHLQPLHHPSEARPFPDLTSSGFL
* = called active by the depositor; · = not tested or not shown.

SMILES	HSF1 inhib	FXN GAA850 act	HSF1 activator	AHR activator
N#Cc1ccc(CN2CCN(C(=O)CNC(=O)Cc3cccc4ccccc34)CC2)cc1	·	-5	·	·
C=CCSc1nc(N)c(C(=O)Nc2ccccc2OC)cc1C(=O)Nc1ccccc1	-6	2	0	75*
O=C(/C=N/NC(=O)c1ccc(Cl)cc1Cl)c1ccccc1	37	4	57*	1
Cn1c(=O)n(C)c2cc(/C=N/NC(=O)c3ccc(Cl)cc3Cl)ccc21	3	5	-6	8
Cc1[nH]n(-c2ccccc2)c(=O)c1N=Nc1cccc(Cl)c1	6	1	10	58*
Cc1nc2ccccc2nc1SCC(=O)c1ccccc1	-5	4	12	48*
CC1(C)CC(=O)C(N=Nc2ccc(OC(F)F)cc2)=C(O)C1	-56*	2	-64	0
Cc1ccc2nc(-c3ccncc3)cc(C(=O)NCc3ccccc3F)c2c1	2	3	2	20
COc1ccc(Cl)cc1C(=O)Nc1cccc2ncccc12	12	1	24	66*
O=C(CSc1nnnn1-c1cccnc1)Nc1cccc(Cl)c1	1	-2	28	16
CCC(=O)Nc1cccc(NC(=S)NC(=O)c2cccs2)c1	64	5	79*	50*
CCN(CCn1cccn1)C(=O)c1cc(COc2cccc3cccnc23)on1	-4	-1	-15	6
CCOC(=O)c1c(C)n(C)c2ccc(OC)c(NC(=O)c3cccs3)c12	2	0	23	20
Nc1cc(=O)nc(SCC(=O)N(C2CCCCC2)C2CCCCC2)n1-c1ccccc1	3	1	-2	2
COc1ccccc1-c1nc(S(=O)(=O)c2ccccc2)c(N2CCCCC2)o1	50	-1	52*	9
O=C(/C=C/c1ccco1)Nc1ccccc1N1CCCC1	0	-2	7	73*
CN(C)CC(=O)c1c(N)n(Cc2ccccc2)c(=O)n(C)c1=O	0	2	10	-1
O=C(c1cnn(-c2ccccc2)c1)c1ccc2ccccc2c1O	36	6	58*	5
COc1ccc(S(=O)(=O)N(CC(=O)Nc2ccc3c(c2)OCO3)c2ccccc2OC)cc1	-7	-3	6	47*
O=C(Nc1cccc(Cl)c1)C1CCCCC1	·	-1	·	2
O=C(CSc1ccc(-c2ccco2)nn1)NC1CCCC1	13	1	42	0
CCOC(=O)/C=C/C(=O)Nc1ccccc1-c1ccccc1NC(=O)/C=C/C(=O)OCC	-56*	2	-56	0
O=C(O)CSc1cc(NS(=O)(=O)c2cccc([N+](=O)[O-])c2)c2ccccc2c1O	-4	0	-26	·
Cc1ccccc1-c1nnc(SCC(=O)Nc2ccc(Cl)cc2)n1N	13	2	5	1
COc1cc2oc(=O)cc(-c3cccc(-c4cccc(C)c4)c3)c2c(OC)c1OC	·	2	·	·
SMILES	HSF1 inhib	FXN GAA850 act	HSF1 activator	AHR activator
Cn1c(CNc2ccc(Cl)cc2)nnc1SCC#N	4	2	15	59*
Cc1occc1C(=O)N/N=C/c1cccc2ccccc12	27	4	63*	44
COc1cc(NC(=O)c2ccccc2Cl)ccc1NC(=O)c1cccs1	13	3	42	0
COc1ccc(C(=O)NCc2nnc(SCC(=O)N3CCc4ccccc43)n2CCc2ccccc2)cc1	31	1	80*	2
Brc1ccccc1-c1nc2c3ccccc3ncn2n1	·	4	·	66*
C=CCNc1nc(Nc2ccc(OC)cc2OC)nc(OCC)n1	0	2	-14	5
Clc1ccc(-n2cc(COCc3ccccc3)nn2)cc1	28	6	61*	2
CCOc1cc(/C=N/O)ccc1OCc1ccc([N+](=O)[O-])cc1	14	4	27	78*
COc1ccc(-n2c(SCC(=O)NCC3CCCO3)nc3c([nH]c4ccccc43)c2=O)cc1 (configuration not stated)	-3	2	6	8
O=C(c1cc(-c2ccc(O)cc2)on1)N1CCCCCC1	54	5	68*	1
Cc1ccc(CNC(=O)c2cc(-c3ccccc3)nn2Cc2cc(C)no2)cc1	9	1	20	0
CN1C(=O)C(CC(=O)Nc2ccc(Cl)cc2)N(Cc2ccco2)C1=S (configuration not stated)	36	3	53*	6
C(=N\Nc1ncnc2ccccc12)/c1ccccc1	0	4	2	46
CCOCCCNC(=O)C1c2ccccc2C(=O)N2CCc3ccccc3C12 (configuration not stated)	-45	0	-56	76*
Cc1cc(C(F)F)n2nc(C(=O)Nc3cccc(C(F)(F)F)c3)nc2n1	51	-3	81*	6
CCOc1ccccc1N(CC(=O)Nc1ccc2c(c1)OCCO2)S(C)(=O)=O	0	1	-2	18
COc1ccc(CN(C)Cc2c(O)ccc3ccccc23)cc1	195	2	219*	17
CCCCCCN(C(=O)CCl)c1ccccc1	-68*	-6	-71	0
COc1ccc(NC(=O)Nc2cc(C)ccn2)cc1	·	3	·	·
O=C(Nc1ccc(F)cc1F)c1cncc(Br)c1	-8	1	-26	38
CCOc1ccccc1NC(=S)NCc1ccco1	20	1	52*	3
CC(=O)c1cnc2cc(-c3ccccc3)nn2c1C	19	6	15	8
S=C(N/N=C/c1ccc(Cl)cc1)N1CCOCC1	4	7	24	71*
CC(/C=C1\SC(=O)N(CCCC(=O)O)C1=O)=C\c1ccccc1	-73*	-12	-78	-4
Cc1cc(C(F)(F)F)nc(Nc2nc(C)c3ccccc3n2)n1	2	-2	17	58*
SMILES	HSF1 inhib	FXN GAA850 act	HSF1 activator	AHR activator
O=C1C(Nc2ccccc2)=C/C(=N/S(=O)(=O)c2cccs2)c2ccccc21	-94*	-18	-95	15
Cc1nnc(SCC(=O)Nc2ccc(C(N)=O)cc2)n1-c1ccccc1	0	2	15	0
COc1cccc(CNc2ccc([N+](=O)[O-])cc2Cl)c1O	72	3	97*	0
COc1ccccc1-n1cc(-c2ccc([N+](=O)[O-])cc2)[nH]c1=S	6	1	35	63*
CC(=O)Nc1ccc(-c2cc(NC(C)=O)n(-c3ccccc3)n2)cc1	-7	2	-3	31
COCCn1nnnc1CN1CCC(NC(=O)c2ccc(Br)cc2)CC1	-3	-1	10	0
C/C(=N/NC(=O)CNC(=O)c1ccccn1)c1ccccc1	-14	1	1	8
O=c1[nH]c(CSc2ncnc3sccc23)nc2ccccc12	30	6	56*	10
O=C(N/N=C/c1cccnc1)c1cc(C2CC2)nc2ccccc12	-1	1	-1	48*
